# Like-named read-outs stand apart in the source and are kept apart here.
# Tests used:
# Parameters in all cases: species or system human, MV4-11 + K-562 + COLO205 + SK-N-BE2 + OVCAR-8
# [1] = tested on: ATR; settings: read-out: apparent Kd, n = 1
# [2] = tested on: FRK; settings: read-out: apparent Kd, n = 1
# [3] = tested on: PRKCB; settings: read-out: apparent Kd, n = 1
# [4] = tested on: NLK; settings: read-out: apparent Kd, compound concentrations: 100 nM and 1000 nM (sheet 'Samples'), n = 1
# [5] = tested on: FGFR1; settings: read-out: apparent Kd, n = 1
# [6] = tested on: JAK2; settings: read-out: apparent Kd, n = 1
# [7] = tested on: MAPKAPK2; settings: read-out: apparent Kd, n = 1
# [8] = tested on: ACAD11; settings: read-out: apparent Kd, n = 1
# [9] = tested on: AKT2; settings: read-out: apparent Kd, compound concentrations: 100 nM and 1000 nM (sheet 'Samples'), n = 1
# [10] = tested on: CDK5; settings: read-out: apparent Kd, compound concentrations: 100 nM and 1000 nM (sheet 'Samples'), n = 1
# [11] = tested on: IRAK4; settings: read-out: apparent Kd, compound concentrations: 100 nM and 1000 nM (sheet 'Samples'), n = 1
# [12] = tested on: JAK1; settings: read-out: apparent Kd, compound concentrations: 100 nM and 1000 nM (sheet 'Samples'), n = 1
# [13] = tested on: MAP2K1; settings: read-out: apparent Kd; compound concentrations: 100 nM and 1000 nM (sheet 'Samples'), CATDS: 3.7479108323340499E-3; n = 1
# [14] = tested on: MAP4K1; settings: read-out: apparent Kd, compound concentrations: 100 nM and 1000 nM (sheet 'Samples'), n = 1
# [15] = tested on: PIK3CA; settings: read-out: apparent Kd; compound concentrations: 100 nM and 1000 nM (sheet 'Samples'), CATDS: 3.6748488763129201E-2; n = 1
# [16] = tested on: T1, DJA1; settings: read-out: apparent Kd; compound concentrations: 100 nM and 1000 nM (sheet 'Samples'), CATDS: 3.8361892236094597E-2; n = 1
# T1 construct: gene DNAJA1
# [17] = tested on: CDC7; settings: read-out: apparent Kd; compound concentrations: 100 nM and 1000 nM (sheet 'Samples'), CATDS: 3.6033754639237303E-2; n = 1
# [18] = compound concentrations:100 nM and 1000 nM (sheet 'Samples')
smiles,measurement,setting,value
CN1C[C@@H]2Cn3c(c(C4=C(c5cn(C)c6ccccc56)C(=O)NC4=O)c4ccccc43)C[C@H]2C1.Cl [RO0320234-001],potency estimated from few doses,[1]; [18],438 nM
same,potency estimated from few doses,[2]; [18],290 nM
same,potency estimated from few doses,"[3]; compound concentrations: 100 nM and 1000 nM (sheet 'Samples'), CATDS: 3.7076657703329602E-2",28.4 nM
CCn1c(-c2nonc2N)nc2c(C#CC(C)(C)O)nc(CN3CCCC3)cc21 [GSK1000163A],potency estimated from few doses,[4]; CATDS: 0.163177352109245,1980 nM
O=C1NC(=O)C(N2CCc3ccccc32)=C1c1ccccc1Cl [SB-373598],potency estimated from few doses,[1]; [18],605 nM
same,potency estimated from few doses,[5]; [18],1250 nM
same,potency estimated from few doses,[2]; [18],330 nM
Cl.NCc1ccc(-c2nc(-c3ccc(Cl)c(O)c3)c(-c3ccncc3)[nH]2)cc1 [SB-476429-A],potency estimated from few doses,[6]; [18],347 nM
same,potency estimated from few doses,[7]; [18],94.8 nM
Cn1ncc2c(N)ncnc21 [SKF-18267],potency estimated from few doses,"[8]; compound concentrations: 100 nM and 1000 nM (sheet 'Samples'), CATDS: 4.0481268472205602E-3",1300 nM
same,potency estimated from few doses,[9]; CATDS: 5.1088836681336602E-3,780 nM
same,potency estimated from few doses,"[1]; compound concentrations: 100 nM and 1000 nM (sheet 'Samples'), CATDS: 6.4256483449106902E-3",516 nM
same,potency estimated from few doses,[10]; CATDS: 4.5442394594478004E-3,993 nM
same,potency estimated from few doses,"[5]; compound concentrations: 100 nM and 1000 nM (sheet 'Samples'), CATDS: 4.74692919335207E-3",905 nM
same,potency estimated from few doses,"[2]; compound concentrations: 100 nM and 1000 nM (sheet 'Samples'), CATDS: 7.1234836872725703E-3",436 nM
same,potency estimated from few doses,[11]; CATDS: 3.8610933772381499E-3,1460 nM
same,potency estimated from few doses,[12]; CATDS: 4.8033962123192799E-3,883 nM
same,potency estimated from few doses,"[6]; compound concentrations: 100 nM and 1000 nM (sheet 'Samples'), CATDS: 4.4372825621257503E-3",1050 nM
same,potency estimated from few doses,[13],1590 nM
same,potency estimated from few doses,[14]; CATDS: 5.1468947283468203E-3,769 nM
same,potency estimated from few doses,"[7]; compound concentrations: 100 nM and 1000 nM (sheet 'Samples'), CATDS: 4.1039976146892603E-3",1250 nM
same,potency estimated from few doses,[15],53.3 nM
same,potency estimated from few doses,"[3]; compound concentrations: 100 nM and 1000 nM (sheet 'Samples'), CATDS: 3.7264433576920599E-3",1610 nM
COc1ccc(Nc2ncc(C#N)c(Nc3ccccc3C(N)=O)n2)cc1N1CCN(C)CC1.Cl [GSK1558669A],potency estimated from few doses,[10]; CATDS: 1.3495473564992901E-2,85 nM
same,potency estimated from few doses,"[5]; compound concentrations: 100 nM and 1000 nM (sheet 'Samples'), CATDS: 1.43157906499466E-2",74.1 nM
same,potency estimated from few doses,[11]; CATDS: 1.0871423307460401E-2,148 nM
same,potency estimated from few doses,[12]; CATDS: 1.7272230930398098E-2,49.5 nM
same,potency estimated from few doses,[14]; CATDS: 8.9293608568362503E-3,270 nM
CCOC(=O)N1CCC(n2cnc(-c3ccc(F)cc3)c2-c2ccnc(N)n2)CC1 [SB-219952],potency estimated from few doses,"[8]; compound concentrations: 100 nM and 1000 nM (sheet 'Samples'), CATDS: 8.6091938729062605E-3",1330 nM
same,potency estimated from few doses,"[5]; compound concentrations: 100 nM and 1000 nM (sheet 'Samples'), CATDS: 8.7030488552416706E-3",1280 nM
same,potency estimated from few doses,"[2]; compound concentrations: 100 nM and 1000 nM (sheet 'Samples'), CATDS: 9.3147950048740498E-3",1050 nM
same,potency estimated from few doses,"[7]; compound concentrations: 100 nM and 1000 nM (sheet 'Samples'), CATDS: 4.5642459422858099E-2",60.7 nM
same,potency estimated from few doses,[4]; CATDS: 4.0230749785041403E-2,72.7 nM
Cc1ccc(Nc2ccnc(Nc3ccc4c(c3)CS(=O)(=O)C4)n2)cc1O.Cl [GW579362A],potency estimated from few doses,[10]; CATDS: 3.4142296648309298E-2,844 nM
same,potency estimated from few doses,[4]; CATDS: 6.6652285634060698E-2,208 nM
COc1cccc2c(-c3ccncc3)c(-c3ccc(F)cc3)nn12 [GW468513X],potency estimated from few doses,[16],1520 nM
same,potency estimated from few doses,"[7]; compound concentrations: 100 nM and 1000 nM (sheet 'Samples'), CATDS: 0.11200666699730499",80.6 nM
Cl.ON=C1CCc2cc(-c3nc(C4CCNCC4)[nH]c3-c3ccncc3)ccc21 [SB-614067-R],potency estimated from few doses,[7]; [18],874 nM
CCn1c(-c2nonc2N)nc2c(C#CC(C)(C)O)nc(OCCN)cc21.CCn1c(-c2nonc2N)nc2c(C#CC(C)(C)O)nc(OCCN)cc21.Cl.Cl [GSK902056A],potency estimated from few doses,[3]; [18],1980 nM
Cc1ccc2c(-c3ccncc3)c(-c3ccc(F)cc3)nn2c1.Cl [GW461484A],potency estimated from few doses,[1]; [18],838 nM
same,potency estimated from few doses,[2]; [18],887 nM
same,potency estimated from few doses,[7]; [18],573 nM
CCn1c(-c2nonc2N)nc2c(-c3ccccc3)ncc(OCCCN)c21.CCn1c(-c2nonc2N)nc2c(-c3ccccc3)ncc(OCCCN)c21.O=C(O)C(F)(F)F.O=C(O)C(F)(F)F [GSK260205A],potency estimated from few doses,[9]; CATDS: 4.8057080770149398E-2,339 nM
same,potency estimated from few doses,[17],714 nM
same,potency estimated from few doses,"[7]; compound concentrations: 100 nM and 1000 nM (sheet 'Samples'), CATDS: 0.102958619201112",74.4 nM
same,potency estimated from few doses,[4]; CATDS: 6.7931350663373802E-2,162 nM
Fc1ccc(-c2c(-c3ccncc3)[nH]c3cccnc23)cc1 [RO1153853-000],potency estimated from few doses,"[7]; compound concentrations: 100 nM and 1000 nM (sheet 'Samples'), CATDS: 8.5753103075807094E-2",373 nM
Cl.Cl.NCC(C(=O)Nc1cc(Br)c(-c2ccnc3[nH]ccc23)s1)c1ccccc1.NCC(C(=O)Nc1cc(Br)c(-c2ccnc3[nH]ccc23)s1)c1ccccc1 (stereo not drawn) [GSK1269851A],potency estimated from few doses,[8]; [18],1260 nM
same,potency estimated from few doses,[1]; [18],889 nM
same,potency estimated from few doses,[5]; [18],1730 nM
same,potency estimated from few doses,[2]; [18],846 nM

# Reference: paper PMC11062922 (Nature Chemical Biology, 2023)
